The text below walks through data of PubChem BioAssay AID504706 (National Center for Advancing Translational Sciences (NCATS), 2011).

The whole screen tested about 320,000 compounds, of which about 200 (0.062%) were called active. Roughly 6% stayed inconclusive and do not appear here. Many of the other results were omitted from the sample, so actives are more common in it than they were. Values without a mark were called inactive. Calls come from the whole dose curve; as a rule, active = well fitted activation curve with a large enough effect; inconclusive = small, poorly fitted or top-dose-only effect; inactive = no such curve, though single readings can be large or run the other way.
Potency is the fitted concentration of half-maximal effect.

This experiment in a line: qHTS assay for re-activators of p53 using a Luc reporter. For activity change, positive = activation: % of control where 0% means no effect. Note: nearly all actives have a fitted effect of over 45% in size. The note with it: H1299 p53-A138V BP100-luciferase reporter, luminescence, 24 h; series mostly up to 92.2 µM; activity change, positive = activation: at the top concentration. An excerpt:
The p53 tumor suppressor plays a key role in suppression of tumorigenesis and in human carcinogenesis. It is frequently found inactivated in human cancers, mainly by point mutation. These point mutations are found in a wide variety of human cancers and a majority of them affect the DNA binding domain of the protein. The point mutations either alter native p53 conformation or abolish DNA contact. Additionally, cancer cells with p53 mutations are more resistant to chemo-radiation therapies. In order to find activators to reactivate this important protein, a cell-based screen for p53-dependent luciferase-reporter expression was developed. A p53-null H1299 lung cancer cell line was stably co-transfected with a temperature sensitive p53 mutant, p53-A138V, and a p53-responsive BP100-luciferase reporter. This cell model has previously been characterized in a gene chip profiling experiment for p53 activation. By lowering the culture temperature from 37 deg C (mutant p53 conformation) to 32 deg C (w.t. p53 conformation), a 30-60 fold increase in activation of luciferase activity is observed. At assay temperate, 37 deg C, basal reporter expression is very low and after the addition of detection reagent, a luminescent read-out is carried out. NIH Chemical Genomics Center [NCGC] NIH Molecular Libraries Probe Production Centers Network [MLPCN] MLPCN Grant: DA031088-01A1 Assay Provider (PI): Yi Sung, University of Michigan at Ann Arbor
5ul of 1000 cells per well are dispensed in all wells except column 4, into white solid-bottom TC-treated Kalypsys plates. The cells are kept in Opti-MEM and supplemented with 10% FBS and dispensed using a Multidrop (Thermo). Then using the Kalypsys pin-tool, 23nl of compounds are pinned. The compounds are starting concentration at 10mM, with 1:5 dilution, 4 points, and the control compound nocodazole is pinned in column 1 at 25mM, 1:3 dilution, in duplicate, 25mM nocodazole is pinned in column 2. Please note, all concentrations are working concentrations. 5ul of 1pM purified luciferase enzyme is dispensed using the Kalypsys dispenser in column 4. Plates are incubated for 24 hrs at 37 deg C, 5% CO2, and 95% humidity. Then 4ul of the detection reagent Amplite (ABD Bioquest) is added using the Kalypsys dispenser. Plates are incubated for 10 min at ambient room temperature and are then read on the ViewLux (Perkin Elmer) using a clear filter for a luminescent read-out.
`CCN(C(=O)CSc1nnnn1-c1ccc(OC)cc1)C1CCS(=O)(=O)C1` (configuration not stated): the “activity change, positive = activation” value was -2.62%.
As for `COc1ccccc1C(=O)Nc1ccc(C)c(S(=O)(=O)N2CCCCC2)c1`, the “activity change, positive = activation” value was -8.11%.
Turning to `CCCCC[C@@H]1C=C(C(=O)O)[C@H](c2ccc(C#N)cc2)N1S(=O)(=O)c1ccc(C)cc1`, the “activity change, positive = activation” value was -8.31%.
Take `CCN(C(=O)COC(=O)CCC(=O)c1cccs1)C1CCCCC1`: the “activity change, positive = activation” value was -2.62%.
On the same count and under the same terms, the figure for `CC[C@@H]1CCCCc2ccccc2[C@@H](C(=O)C[C@H](O)CC(C)=O)OC1=O` is -0.71%; for `COc1ccc(Br)cc1CN(C)C(=O)C1CC(=O)N(C2CCCC2)C1` (configuration not stated) it is -4.98%; for `O=C(CC1SC(N2CCOCC2)=NC1=O)Nc1ccccc1F` (configuration not stated) it is -4.02%.
With `CC(C)n1cnc2c(NCc3ccccc3)cc(N[C@@H](CO)Cc3ccccc3)cc21`, the “activity change, positive = activation” value is -14.8%.
Turning to `CC[C@]1(C(=O)OC)[C@H]2C(=O)N(C)C(=O)[C@H]2[C@H]2CN(C)C(=NCc3ccccc3)N21`, the “activity change, positive = activation” value is -0.397%.
Regarding `Cc1cc(C(=O)NNC(=O)c2ccccc2O)c(C)o1`, the “activity change, positive = activation” value was 20.4%.
For the compound `COc1ccc2[nH]cc(/C=C(/C#N)S(=O)(=O)c3ccccc3)c2c1`, the “activity change, positive = activation” value is -3.33%.
Regarding `O=C(/C=C/c1ccc2c(c1)OCCO2)c1ccc(O)cc1`, the Potency was 22.4 µM (active).
`O=C(NC(=S)Nc1ccc(Br)cc1F)C1CCCCC1`: the “activity change, positive = activation” value is 14.8%.
In the case of `COc1cccc(/C(C)=N/Nc2ncc(Cl)cc2Cl)c1`, the Potency is 5.01 µM (active).
For the compound `Oc1ccccc1-c1cc(-c2ccc(Cl)cc2)n[nH]1`, the Potency was 2.82 µM (active).
For `O=S(=O)(c1cccs1)N1CCN(CCOc2ccccc2)CC1`, the “activity change, positive = activation” value is -4.44%.
On the same count and under the same terms, the figure for `Cc1ccc(NC(=O)c2cc(-c3ccccc3O)n[nH]2)cc1C` is -0.764%; for `COCCN(CCOC)S(=O)(=O)NC[C@H]1O[C@@H](n2cnc3c(N)ncnc32)[C@H](O)[C@@H]1O` it is -0.886%.
On to `CCN(CC)C(=O)[C@H]1C[C@H](CC(=O)NCC23CC4CC(CC(C4)C2)C3)C(=O)N2CCc3c([nH]c4cc(CCC(=O)N(C)C)ccc34)[C@]12C`, for which the “activity change, positive = activation” value was -3.09%.
`Cc1cc(N)n2nc(-c3ccc(C(C)(C)C)cc3)cc2n1`: the Potency is 11.2 µM (active).
For the compound `O=C(N[C@H]1C/C=C\C(c2ccc(F)cc2)N(Cc2ccccc2)C(=O)C1)OCC1c2ccccc2-c2ccccc21` (some centres not stated), the “activity change, positive = activation” value is -0.803%.
`CC(=O)C[C@H](O)CC(=O)[C@@H]1OC(=O)[C@@H](C)C/C=C\Cc2ccccc21`: the “activity change, positive = activation” value was -0.871%.
`COc1ccccc1N(CC(=O)Nc1ccc(C)cc1Cl)S(=O)(=O)c1cccs1`: the “activity change, positive = activation” value is -6.31%.
As for `CC(=O)Nc1ccc(C(=O)/C=C/c2ccc[nH]2)cc1`, the “activity change, positive = activation” value is 9.7%.
With `O=C(CCc1ccc(S(=O)(=O)N2CCOCC2)cc1)OCC(=O)c1ccc(Br)cc1`, the “activity change, positive = activation” value was -1.37%.
`CC(C)c1cc(C(=O)N/N=C/C(Br)=C/c2ccccc2)n[nH]1`: the “activity change, positive = activation” value was -18.6%.
Turning to `C=CCC[C@@H](Cc1ccc(F)cc1)C(=O)OC[C@@H](C)NC(=O)[C@H](CC=C)CC(=O)N(CCO)Cc1ccccc1`, the “activity change, positive = activation” value was -7.01%.
As to `O=C(CSc1ncn[nH]1)Nc1ccc(Br)cc1Br`, the “activity change, positive = activation” value was 2.67%.
As for `CN1C(=O)[C@H]2[C@@H](/C=C/c3ccccc3)N3C(=O)CN(Cc4ccc(-c5ccccc5)cc4)C(=O)[C@@]3(C)[C@H]2C1=O`, the “activity change, positive = activation” value was 0.747%.
`Cc1ccc(S(=O)(=O)N2C[C@@H]3CCCC[C@@H]3[C@@H](C)[C@H]2c2cn(Cc3ccccc3)c3ccc(F)cc23)cc1`: the “activity change, positive = activation” value was 10%.
Same read-out and setting: the figure for `C[C@@H]1CN([C@@H](C)CO)C(=O)c2cccc(NS(=O)(=O)c3ccc(F)cc3)c2O[C@H]1CN(C)C(=O)NC1CCCCC1` is -3.42%.
On to `CCOC(=O)C1=C(C)N(C[C@@H]2CC[C@@H](Cc3ccc(-c4ccccc4)cc3)O2)C(=O)NC1c1ccc([N+](=O)[O-])cc1` (some centres not stated), for which the “activity change, positive = activation” value was -4.21%.
In the case of `O=C(NCCc1ccccc1)c1ccc2c(c1)N(Cc1ccccc1)CCS2`, the “activity change, positive = activation” value is 8.11%.
On the same count and under the same terms, the figure for `Cc1ccsc1C(=O)NNC(=O)COc1ccc(Br)cc1` is 19.4%; for `O=C(COc1ccc(F)cc1Br)NCC1COc2ccccc2O1` (configuration not stated) it is -3.91%; for `CC(C)n1cnc2c(NCc3ccccc3)cc(OCC3CCN(C)CC3)cc21` it is -11.8%.
Consider `COc1cc(C(=O)NC2CCN(C)CC2)ccc1Nc1ncc2c(n1)N(C1CCC(O)CC1)CCC(=O)N2C` (configuration not stated), for which the “activity change, positive = activation” value was -2.64%.
Turning to `CCNC(=O)CSc1nc(-c2ccccc2)cs1`, the “activity change, positive = activation” value is 17.9%.
Consider `COc1ccc(C/C(C)=N/NC(=O)c2cc(C)oc2C)cc1`, for which the “activity change, positive = activation” value was 8%.
The same measure, in the same setting: then `O=C(NCC#CCSc1nnc(-c2cccc3ccccc23)o1)c1cccs1`, with 4.19%; and `Cc1ccc(NS(=O)(=O)c2ccc(C(C)C)cc2)cc1S(=O)(=O)N1CCOCC1`, with -4.53%.
As to `O=C(Nc1cccnc1Cl)c1cc(-c2ccccc2O)on1`, the “activity change, positive = activation” value was 23.1%.
